Screening data: PubChem BioAssay, Fisher Drug Discovery Resource Center
The list is not random: actives were taken first. Their share in the collection is about 0.24%.
NPYLR7 ag = agonists of mosquito NPYLR7 receptor, primary screen, cell-based, Aedes aegypti, calcium fluorescence, mosquito biting behavior. HEK293T NPYLR7/Galpha15, GCaMP6s calcium fluorescence. 270,000 tested, 0.15% active. activation, % at 10 µM. AID 1259423, 2018. Aedes aegypti neuropeptide Y-like receptor 7 (NPYLR7); in the data active means activation above about 40%;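 further: 0% = vehicle and 100% = reference agonist at the receptor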
hcGAS lum = Primary biochemical luminescence assay for human cyclic GMP-AMP synthase inhibitors. recombinant h-cGAS, ATP depletion, Kinase-Glo luminescence. inhibition, % at 12.5 µM. 290,000 tested, 0.081% active. AID 1259398, 2018;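 further: 0% = vehicle reaction and 100% = reaction without DNA for no activity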
Target sequence (Q8N884 whole entry, looked up): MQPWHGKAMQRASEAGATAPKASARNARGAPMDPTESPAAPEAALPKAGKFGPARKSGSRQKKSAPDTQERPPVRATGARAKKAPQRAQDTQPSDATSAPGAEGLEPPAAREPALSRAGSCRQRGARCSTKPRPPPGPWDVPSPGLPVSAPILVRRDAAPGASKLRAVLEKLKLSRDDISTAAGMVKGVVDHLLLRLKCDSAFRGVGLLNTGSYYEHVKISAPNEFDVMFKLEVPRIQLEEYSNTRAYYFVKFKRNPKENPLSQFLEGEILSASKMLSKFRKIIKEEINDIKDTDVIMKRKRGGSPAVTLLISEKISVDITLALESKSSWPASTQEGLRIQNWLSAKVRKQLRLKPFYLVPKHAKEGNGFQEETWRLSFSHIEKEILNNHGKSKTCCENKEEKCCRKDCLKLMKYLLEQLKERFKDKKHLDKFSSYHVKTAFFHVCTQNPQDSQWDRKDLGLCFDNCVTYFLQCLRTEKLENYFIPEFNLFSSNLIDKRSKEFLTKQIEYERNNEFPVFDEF
mcGAS inh = cyclic GMP-AMP synthase inhibitors, mouse, primary biochemical chemiluminescence. AID 1259399, 2018. inhibition, % at 12.5 µM. 160,000 tested, 0.15% active. Q8C6L5. recombinant cGAS, Kinase-Glo ATP depletion luminescence;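 further: 0% = negative control wells and 100% = reference inhibitor with no enzyme activity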
Starred values were filed as active, the others as inactive; nt = no result given; ! = not confirmed by another sample. Unless noted, no stated cut-off is given here; in the data, active means inhibition above about 40%; inactive means the rest.

SMILES | NPYLR7 ag | hcGAS lum | mcGAS inh
O=C1NC(=O)C(=Cc2cccc(Cl)c2Cl)S1 | 8.6 | -3.3 | nt
Cc1cccc(N2C(=O)c3cccc4c(N)ccc(c34)C2=O)c1 | 77.0 | 4.1 | -0.7
CCCn1c2c(c(=O)n(C)c1=O)C(=O)C(=Cc1ccc(N(C)C)cc1)N2 | 259.1* | -2.2 | -5.4
CC1CCC2C(=O)N(NC(=O)Cc3c[nH]c4ccccc34)C(=O)C2C1 (centres undefined) | 7.1 | -4.7 | -6.2
O=C(NCCN1CCCCC1)c1cc2n(n1)CCN(Cc1cccc(C(F)(F)F)c1)C2=O | -6.1 | 6.8 | 46.5*
COc1cccc2c1OC(c1ccc(F)cc1F)NC2=O (centres undefined) | 1.4 | -0.9 | nt
Cn1ccnc1SCC(=O)c1cc(I)c(O)c(I)c1 | -0.9 | 8.0 | 76.4*
Cc1csc(Sc2nc3cc(C)nn3c3ccccc23)n1 | 6.8 | -6.3 | nt
Cc1ccc(/C=C2/Oc3cc(O)ccc3C2=O)s1 | 165.2* | 6.0 | -8.9
Cc1ccn2c(=O)c(NC(=O)CC3CCCCC3)c(C)nc2c1 | 7.8 | -7.5 | nt
COCCCN1COc2ccc3c(=O)c(Oc4cccc(OC)c4)c(C(F)(F)F)oc3c2C1 | -9.3 | 1.2 | -1.3
O=C1NC(=S)SC1=Cc1ccccc1Cl | 6.2 | 56.2* | nt
O=C1C=CC(=NC(=NS(=O)(=O)c2ccccc2)c2ccccc2)C=C1Cl | -2.2 | -3.8 | -3.2
COc1cc([N+](=O)[O-])ccc1NC(=O)CCl | -4.3 | 0.7 | 69.6*
O=c1[nH]c(CCl)nc2sc3c(c12)CCN(Cc1ccccc1)C3 | 45.3* | 0.8 | nt
N#CC(C(=O)/C=C/c1nccs1)C(=O)Nc1cccc(Cl)c1Cl (centres undefined) | -0.6 | 45.8* | nt
O=C(NCc1csc(Cc2ccccc2)n1)c1cn(C2CCCCC2)nn1 | 7.5 | -4.4 | -9.3
FC1(F)C[C@@H](COc2cccnc2)N(C2CCN(C3CCCCC3)CC2)C1 | nt | -13.7 | -5.7
COCC(=O)N1CCN(Cc2ccc(-c3noc(-c4cccc(C(F)(F)F)c4)n3)cc2)CC1 | 2.9 | -9.6 | -8.6
CCCCCCCCCCCCCCCC(=O)NCCO | 5.1 | -7.8 | -3.4
COc1ccc([N+](=O)[O-])cc1NC(=O)CCl | -3.4 | -4.4 | 44.5*
CCC(C)NC(=O)CN1CCN(CN2CCSC(C)C2=O)CC1 (centres undefined) | -0.9 | -7.6 | nt
C=CCNC(=O)NC1CCN(c2ccccc2C(=O)NCCOC)CC1 | -1.0 | -4.8 | -5.0
O=[N+]([O-])c1ccc(Nc2ccc(F)cc2)c([N+](=O)[O-])c1 | 2.1 | -11.4 | -4.8
Oc1cccc(-c2nc[nH]c2-c2ccccc2)c1 | 9.2 | -2.9 | nt
SMILES | NPYLR7 ag | hcGAS lum | mcGAS inh
O=C(NC(c1ccc(Cl)cc1)C1CC1)c1ccco1 (centres undefined) | 4.1 | -8.1 | -7.7
COc1cc(/C=C(\C#N)C(=O)c2ccc(O)c(O)c2)cc(I)c1O | 191.0* | 12.6 | 27.9
CCCc1[nH]n(-c2ccc(Cl)cc2)c(=O)c1/C=C1\NC(=O)N(Cc2cccc(C)c2)C1=O | 8.6 | -4.5 | -6.7
NC(Cc1ccc(Cl)cc1)C(=O)O (centres undefined) | -6.9 | -2.6 | -4.8
CC(C(=O)O)N1C(=O)/C(=C\c2ccc(O)cc2)SC1=S (centres undefined) | 62.3* | 0.1 | 2.2
Cc1ccc(C(=O)NN2C(=O)C3C4C=CC(C5CC45)C3C2=O)cc1 (centres undefined) | 9.1 | -6.2 | -6.6
CSCCC(N)c1nc2ccccc2s1 (centres undefined) | -10.0 | 6.7 | -5.8
O=C(CN(C(=O)c1ccc2c(c1)OCO2)C1CC1)N(CCc1c[nH]c2ccccc12)Cc1ccc(F)cc1 | 10.2 | -1.4 | -5.5
N#Cc1cc(C(=O)c2cc(Cl)cc(Cl)c2O)cn(-c2nccs2)c1=O | 135.3* | -0.5 | nt
Cc1cccc(-c2ccc(CNC(=O)c3ccc(=O)n(C)n3)cc2)c1 | 0.2 | 3.6 | nt
Brc1cc2c(s1)CNCC2 | 10.4 | -10.1 | nt
CCOc1cc2c(cc1OCC)CN(CN1C(=O)c3ccccc3C1=O)CC2 | 6.9 | -4.8 | nt
O=c1c(O)c(-c2ccc(O)cc2O)oc2cc(O)cc(O)c12 | 5.0 | -6.6 | 6.9
CC(C)C(C(=O)O)N1C(=O)/C(=C/c2ccc(N(C)C)cc2)SC1=S (centres undefined) | 54.2* | -3.1 | -6.9
O=C1c2cccc3c(NCCO)ccc(c23)C(=O)N1CCO | 107.0* | -3.9 | -2.9
CC[C@@]1(O)C(=O)OCc2c1cc1n(c2=O)Cc2cc3c(CN(C)C)c(O)ccc3nc2-1 | 88.2* | -3.0 | nt
c1ccc(C2=Nc3ncnn3C(c3ccccc3)C2)cc1 (centres undefined) | 1.2 | 4.7 | 1.3
COCCCNCc1nc2sc3c(c2c(=O)[nH]1)CCN(Cc1ccccc1)C3 | -4.1 | 3.8 | 2.7
CN1C=CC(=C/C=C2/C=Nc3ccccc32)C=C1 | 53.7* | 0.8 | -2.3
COCCCn1c(C)cn2c3c(=O)n(Cc4ccc(Cl)cc4)c(=O)n(C)c3nc12 | 12.3 | -8.7 | nt
O=C(CCl)Nc1ncc(Cc2ccccc2Cl)s1 | 3.4 | -6.2 | 27.7
CCCCCCCc1c(O)nc(SCCN(CCC)CCC)[nH]c1=O | 4.9 | -6.5 | nt
CCOC(=O)c1ccc(NC(=O)c2cccn(OCc3ccccc3)c2=O)cc1 | 13.4 | -5.6 | -8.0
CCCC(C(=O)O)N1C(=O)/C(=C/c2ccc(O)cc2)SC1=S (centres undefined) | 79.3* | -3.7 | -3.8
Cc1cc2nc(N(Cc3cccnc3)C(=O)c3ccc([N+](=O)[O-])s3)sc2cc1C | -1.9 | -7.5 | -7.7
SMILES | NPYLR7 ag | hcGAS lum | mcGAS inh
Cc1c(C(=O)NCCC#N)sc(=O)n1CC(=O)N(C)C | 5.5 | 2.1 | nt
Cc1ccc(N2NC(=O)/C(=C/c3cccc(OC(=O)c4cccs4)c3)C2=O)cc1Cl | -0.3 | -0.2 | 53.3*
CSC(N)=NC(c1ccc(F)cc1)c1ccc(F)cc1 | 7.1 | -4.4 | nt
CCOc1cc(/C=C2\SC(=S)N(NC(=O)c3ccccc3O)C2=O)ccc1O | 59.1* | -7.9 | 8.3
Cc1ccc(/C=C2\SC(=S)N(CCC(=O)O)C2=O)cc1 | -3.4 | 3.7 | -1.3
O=C1NC(=S)SC1=Cc1c(F)cccc1F | -10.0 | 41.6* | nt
O=C(NCc1ccco1)N1CC2OCCN(Cc3ccccc3)C2C1 (centres undefined) | -23.6 | -7.4 | nt
O=c1c(O)c(-c2cc(Cl)cc3c2OCOC3)oc2ccc(Cl)cc12 | 2.1 | -7.3 | nt
COCCn1c(=NC(=O)C2=COCCO2)sc2ccccc21 | 6.5 | -4.3 | nt
